In PubChem BioAssay (NCATS):
“And” between values parts separate entries of the source, which are not always exact repeats. Identical values can stand only once. Results filed as inconclusive are left out. The source holds several records for some structures; these can differ, active in one and inactive in another. The source made the active and inactive calls. Calls come from the whole dose curve; as a rule, active = well fitted inhibition curve with a large enough effect; inconclusive = small, poorly fitted or top-dose-only effect; inactive = flat fitted curve, though single readings scatter.

Assays:
CRL-7250 = normal cell line; assay: Cytotoxic Profiling of Annotated Libraries Using Quantitative High-Throughput Screening (AID 1296008); settings: Five cell lines viability, CellTiter-Glo ATP luminescence, 48-72 h; max response: hits give low values; note: potency is the fitted concentration of half-maximal effect
Procedure, shortened: (§1)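 Cytotoxicity was measured as CellTiter-Glo ATP luminescence, read after 10 min at room temperature. Compound treatment of the cells lasted 48 or 72 hr at 37 degrees Celsius in a qHTS format.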

HEK293 = assay: as above; settings: Five cell lines viability, CellTiter-Glo ATP luminescence, 48-72 h; max response: hits give low values
Procedure, shortened: as §1

HaCat [1] = assay: as above; settings: Five cell lines viability, CellTiter-Glo ATP luminescence, 48-72 h; max response: hits give low values
Procedure, shortened: as §1

KB-3-1 = assay: as above; settings: Five cell lines viability, CellTiter-Glo ATP luminescence, 48-72 h; max response: hits give low values
Procedure, shortened: as §1

NIH3T3 = assay: as above; settings: Five cell lines viability, CellTiter-Glo ATP luminescence, 48-72 h; max response: hits give low values
Procedure, shortened: as §1

HACAT [2] = assay: qHTS assay to identify novel small-molecules to repurpose for Merkel cell carcinoma treatment (AID 1296009); settings: MCC and control cell lines, CellTiter-Glo viability, 72 h; at 44.8 µM (top of the series) unless noted
Procedure, shortened: (§2)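 Cell viability, measured as CellTiter-Glo luminescence, was normalized between DMSO and no-cell wells. The cells had been exposed to 8- or 11-point compound dilutions for 72 hr at 37 degree celsius.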

MCC-13 = assay: as above; settings: MCC and control cell lines, CellTiter-Glo viability, 72 h; series mostly up to 46 µM
Procedure, shortened: as §2

HEK293T = assay: as above; settings: MCC and control cell lines, CellTiter-Glo viability, 72 h; series mostly up to 44.8 µM
Procedure, shortened: as §2
% is set by controls: 0 for no effect and ±100 for the full control effect.
Note: nearly all actives have a fitted effect of over 60% in size.

N#Cc1ccc(COC[C@H]2O[C@@H](n3c(NCc4ccc(Cl)c(Cl)c4)nc4c(N)ncnc43)[C@@H](O)[C@@H]2O)cc1
active: Potency (HEK293) 16600 nM | Potency (HaCat [1]) 11.8 µM
inactive: max response (CRL-7250) -5.8%

CCCCOc1ccc(C(=O)Nc2ccc(F)cc2F)cc1
inactive: max response (CRL-7250) -1.1% | outcome (CRL-7250) | max response (HEK293) 2.49% | outcome (HaCat [1]) | max response (KB-3-1) 0.701% | max response (NIH3T3) -3.26% | outcome (NIH3T3) | outcome (HACAT [2]) | Potency (MCC-13)

CCOC(=O)[C@@H](N)Cc1ccc(-c2cc(O[C@H](c3ccc(Cl)cc3-n3ccc(C)n3)C(F)(F)F)nc(N)n2)cc1
inactive: max response (CRL-7250) -8.01% | max response (HEK293) -5.12% | max response (HaCat [1]) 1.01% | outcome (HaCat [1]) | max response (KB-3-1) 6.69% | outcome (HACAT [2]) | Potency (MCC-13)

Cc1ncc(-c2ccnc(Nc3ccc(S(C)(=O)=O)cc3)n2)n1C(C)C
active: Potency (CRL-7250) 3.72 µM | Potency (HEK293) 4610 nM | Potency (HaCat [1]) 8.33 µM and 5.8 µM | Potency (KB-3-1) 5.26 µM and 5.17 µM | Potency (NIH3T3) 13.2 µM

CC1(C)O[C@@H]2C[C@H]3[C@@H]4CCC5=CC(=O)C=C[C@]5(C)[C@@H]4[C@@H](O)C[C@]3(C)[C@]2(C(=O)CO)O1
inactive: max response (CRL-7250) -21.1% | outcome (HEK293) | outcome (HaCat [1]) | outcome (KB-3-1) | max response (NIH3T3) -5.4% | outcome (HACAT [2]) | Potency (HEK293T) | Potency (MCC-13)

C=CC[C@@H]1C=C(C)C[C@H](C)C[C@H](OC)[C@H]2O[C@@](O)(C(=O)C(=O)N3CCCC[C@H]3C(=O)O[C@H](C(C)=C[C@@H]3CC[C@H](O)[C@H](OC)C3)[C@@H](C)[C@@H](O)CC1=O)[C@@H](C)C[C@@H]2OC
active: Potency (HEK293) 7430 nM
inactive: max response (CRL-7250) -10% | outcome (HaCat [1]) | outcome (KB-3-1) | outcome (NIH3T3) | outcome (HACAT [2])

CN1C(C(=O)Nc2ccccn2)=C(O)c2sc(Cl)cc2S1(=O)=O
inactive: outcome (CRL-7250) | outcome (HEK293) | outcome (HaCat [1]) | max response (KB-3-1) 3.99% | max response (NIH3T3) -1.3% | outcome (HACAT [2]) | Potency (HEK293T) | Potency (MCC-13)

c1cncc(CN2CCC(n3ncc4c(N5CCOCC5)nc(-c5ccc6[nH]ccc6c5)nc43)CC2)c1
active: Potency (CRL-7250) 4.18 µM and 7.31 µM | Potency (HEK293) 5800 nM | Potency (HaCat [1]) 14.8 µM and 18.4 µM | Potency (KB-3-1) 10.3 µM | Potency (NIH3T3) 9.35 µM and 5.17 µM

Cc1cc(C(=O)NOCCO)c(Nc2ccc(I)cc2F)n(C)c1=O
inactive: max response (HEK293) -3.43% | max response (HaCat [1]) -66.6% | max response (KB-3-1) -2.94%
active: Potency (CRL-7250) 0.743 µM

N#Cc1c(NC(=O)c2cccc3ccccc23)sc2c1CCCC2
active: Potency (CRL-7250) 1.32 µM | Potency (HEK293) 372 nM | Potency (KB-3-1) 0.469 µM | Potency (NIH3T3) 0.332 µM
inactive: outcome (HaCat [1]) | outcome (HACAT [2])

COC(=O)[C@@H]1CC2=CC(=O)CC[C@]2(C)[C@@]23O[C@@H]2C[C@@]2(C)[C@H](CC[C@@]24CCC(=O)O4)[C@@H]13
inactive: max response (CRL-7250) -3.2% | outcome (HEK293) | outcome (HaCat [1]) | outcome (KB-3-1) | outcome (NIH3T3) | outcome (HACAT [2]) | Potency (HEK293T) | Potency (MCC-13)

CC(C)N1[N]C(=C2C=c3cc(O)ccc3=N2)c2c(N)ncnc21
active: Potency (CRL-7250) 0.0418 µM | Potency (HEK293) 469 nM | Potency (HaCat [1]) 11.8 µM | Potency (KB-3-1) 1.18 µM | Potency (NIH3T3) 0.526 µM

COc1cc2c(Nc3ccc(Cl)c(Cl)c3F)ncnc2cc1OCC1C[C@@H]2CN(C)C[C@H]2C1
inactive: max response (HaCat [1]) -106%
active: Potency (CRL-7250) 9.35 µM | Potency (HEK293) 4690 nM | Potency (KB-3-1) 5.9 µM

C=C1C[C@@]2(O)O[C@@]3(C[C@H]2C(C)C)[C@H](C)CC[C@H]13
inactive: max response (CRL-7250) -11.2% | max response (HEK293) 0.867% | outcome (HaCat [1]) | outcome (KB-3-1) | max response (NIH3T3) 2.78% | outcome (HACAT [2]) | Potency (MCC-13)

CC1(C)CC(O)CC(C)(C)N1[O]
inactive: outcome (CRL-7250) | outcome (HEK293) | outcome (HaCat [1]) | max response (KB-3-1) 7.14% | max response (NIH3T3) -4% | outcome (HACAT [2]) | Potency (HEK293T) | Potency (MCC-13)

CC(C)(N)c1ccc(-c2nc3ccccc3nc2-c2ccccc2)cc1
active: Potency (CRL-7250) 0.0743 µM | Potency (HEK293) 59 nM | Potency (KB-3-1) 1.87 µM | Potency (NIH3T3) 25.9 µM
inactive: max response (CRL-7250) -8.83% | max response (HaCat [1]) -35.2% and -5.95% | Potency (MCC-13)

CNC(=O)c1ccc(Nc2cc(Nc3ccccc3S(=O)(=O)C(C)C)c3cc[nH]c3n2)nc1
active: Potency (CRL-7250) 3.32 µM | Potency (HEK293) 2090 nM | Potency (HaCat [1]) 2.96 µM | Potency (KB-3-1) 1.32 µM | Potency (NIH3T3) 2.35 µM

C=Cc1c(C)c2cc3nc(cc4[nH]c(cc5nc(cc1[nH]2)C(C)=C5CCC(=O)O)c(CCC(=O)OC)c4C)[C@@]1(C)C3=CC=C(C(=O)OC)[C@H]1C(=O)OC
active: Potency (HEK293) 11800 nM
inactive: max response (CRL-7250) 1.72% | outcome (HaCat [1]) | outcome (KB-3-1) | max response (NIH3T3) 4.13% | outcome (HACAT [2])

Cn1cc(C=CC(=O)c2cccc(F)c2)cc1C=CC(=O)NO
inactive: max response (CRL-7250) -7.49% | outcome (HEK293) | outcome (HaCat [1]) | outcome (KB-3-1) | outcome (NIH3T3) | outcome (HACAT [2]) | Potency (HEK293T) | Potency (MCC-13)

Nc1nc(=O)n([C@H]2CSC(CO)O2)cc1F (some centres not stated)
inactive: max response (CRL-7250) -8.43% | outcome (HEK293) | outcome (HaCat [1]) | max response (KB-3-1) 9.64% | outcome (NIH3T3) | outcome (HACAT [2]) | Potency (HEK293T) | Potency (MCC-13)
